Test results from PubChem BioAssay AID504660 (National Center for Advancing Translational Sciences (NCATS), 2011).
About 3,700 (1%) of roughly 360,000 compounds were called active. The sample as a whole holds a higher share of actives than the screen did. Unmarked numbers belong to inactive results. No stated cut-off is given here; in the data, active means activation above about 30%; inactive means the rest.

molecular target: D(1A) dopamine receptor (Homo sapiens) (UniProt P21728); assay: Allosteric Agonists of the Human D1 Dopamine Receptor: qHTS; details: HEK293 T-REx D1 cells, calcium flux, agonist mode; at 2 µM; stronger effect = higher value; further: 0% is about no effect
Sequence (P21728 whole entry, looked up): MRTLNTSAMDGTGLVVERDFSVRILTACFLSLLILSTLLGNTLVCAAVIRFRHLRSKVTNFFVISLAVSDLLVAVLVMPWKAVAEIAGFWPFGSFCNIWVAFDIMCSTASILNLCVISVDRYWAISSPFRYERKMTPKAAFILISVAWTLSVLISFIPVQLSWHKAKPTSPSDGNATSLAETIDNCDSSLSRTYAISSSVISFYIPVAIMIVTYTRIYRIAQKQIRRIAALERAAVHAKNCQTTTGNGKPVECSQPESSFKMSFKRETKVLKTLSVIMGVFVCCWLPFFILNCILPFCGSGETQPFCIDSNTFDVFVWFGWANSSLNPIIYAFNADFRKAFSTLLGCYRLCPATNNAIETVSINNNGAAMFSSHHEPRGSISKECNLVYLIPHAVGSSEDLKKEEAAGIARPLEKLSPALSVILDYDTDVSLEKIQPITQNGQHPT
Method in brief: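 Inducible HEK293 T-REx D1 cells, force-coupled to calcium signalling, were plated at 4000 cells/well with tetracycline and held overnight at 30 C. After no-wash calcium dye loading, compound-evoked calcium rise over 180 s flagged agonists.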

Row | Compound | activation
1 | CC(=N\NC(=O)c1cc(Br)ccc1O)/C(=N/O)C(=O)Nc1ccccc1 | 5.39%
2 | Cc1cc(C)c2sc(NC(=O)c3ccc(S(=O)(=O)N4CCCC4)cc3)nc2c1 | -0.497%
3 | Cc1ccc2ccc3c(c2n1)NS(=O)(=O)c1ccccc1-3 | -0.466%
4 | O=C(Nc1ccccc1)N1CCC(C(=O)N2CCN(Cc3ccccc3)CC2)CC1 | 0.0463%
5 | COc1cc(NC(=O)Cn2c(=O)n(Cc3ccco3)c(=O)c3oc4ccccc4c32)cc(OC)c1 | -0.131%
6 | COc1ccc(C(=O)C2CCCN(C(=O)c3cnsn3)C2)c(C)c1 (centres undefined) | 2.63%
7 | O=C(NC1CC(=O)N(c2ccccc2)C1)c1ccco1 (centres undefined) | 2.23%
8 | CCCN(CCC)S(=O)(=O)c1ccc(C(=O)NNC(=O)c2cc(OC)c(OC)c(OC)c2)cc1 | 6.23%
9 | Cc1ccc(NC(=O)c2oc3ccccc3c2NC(=O)Cc2cccs2)cc1 | 5.67%
10 | O=C(Cn1cc(SCc2ccccc2)c2ccccc21)N1CCCCC1 | 0.868%
11 | Cc1c(C(=O)NCc2ccccc2Br)oc2ccc3c(c12)C(=O)CC(C)(C)O3 | 5.52%
12 | CCOc1ccc(CNC(=O)Cn2cc3c(n2)-c2c(oc(C(=O)N4CCCC4)c2C)CC3)cc1 | 0.642%
13 | CCOC(=O)C1CCN(S(=O)(=O)c2c(C)noc2C)CC1 | 0.879%
14 | O=C(COc1ccccc1)OCc1cc(=O)n2nc(-c3cccs3)sc2n1 | 3.1%
15 | COc1cccc(CNC(=O)CCc2nc(-c3ccc(C)cc3)no2)c1 | 3.85%
16 | CCOC(=O)c1cc(NC(=O)c2ccc(Cl)cc2)c(=O)oc1-c1ccccc1 | 3.05%
17 | Cc1ccc2nc(COc3cccc(NC(=O)c4ccccc4Cl)c3)cc(=O)n2c1 | 0.0743%
18 | COc1ccc(S(=O)(=O)NCc2cccn2Cc2cccc(C)c2)cc1Cl | 33.8% (active)
19 | CCc1ccc(NC(=O)Cn2c(=O)n(CCC(=O)NCc3ccc4c(c3)OCO4)c(=O)c3ccccc32)cc1 | -0.957%
20 | CC(=O)OC1=C(C(C)=O)N(Cc2ccccc2)S(=O)(=O)c2ccccc21 | -0.292%
21 | CCOC(=O)CC1C(=O)NCCN1c1nc2c(C)cccn2c(=O)c1/C=C1\SC(=S)N(C(C)CC)C1=O (centres undefined) | 265% (active)
22 | Cc1ccc(NC(=O)CSc2nc3c(c(=O)[nH]2)CN(Cc2ccc4c(c2)OCO4)CC3)cc1C | 2.15%
23 | Cc1cccc(NC(=O)N2CCN(C)c3ncccc32)c1C | 33.9% (active)

Row | Compound | activation
24 | O=C(CCN1C(=O)COc2ccccc21)NCCCN1CCN(c2ccc(F)cc2)CC1 | -0.0538%
25 | CCn1c(=O)cc(OCC(=O)Nc2cc(Cl)c(OC)cc2OC)c2ccccc21 | 0.964%
26 | Cc1cccc(N2CCN(C(=O)CCSCc3ccccc3F)CC2)c1C | 1.3%
27 | COc1ccc(Cl)cc1S(=O)(=O)Nc1cccc(C(=O)O)c1 | 2.88%
28 | Cc1ccc(S(=O)(=O)N2CCCCC2)cc1NC(=O)c1cccnc1 | 4.22%
29 | O=S(=O)(NC1CCCCC1)c1ccc(F)c2ccccc12 | 102% (active)
30 | CCOC(=O)c1c(C)[nH]c(CCC(=O)Nc2ccc(OC)c(OC)c2)c1C | -0.109%
31 | CCSc1nsc(NC(=O)Nc2cccc(C(C)=O)c2)n1 | 29.4%
32 | O=C(Cc1ccc(S(=O)(=O)N2CCOCC2)s1)NCCC(c1ccccc1)c1ccccc1 | 2.27%
33 | Cc1cc2n(n1)C(c1cc(C(C)(C)C)c(O)cc1O)Nc1ccccc1-2 (centres undefined) | 38.8% (active)
34 | N#C/C(=C\c1ccccc1F)c1nc2ccccc2c(=O)[nH]1 | 6.41%
35 | CCOc1ccc(NC(=O)Cn2cc(C(=O)c3ccc(C)cc3)c(=O)c3cc4c(cc32)OCCO4)cc1 | 4.93%
36 | Nc1c(C(=O)c2cccs2)sc2nsc(SCCN3CCCCC3)c12 | 257% (active)
37 | O=S(=O)(c1ccc2c(c1)OCCCO2)N1CCN(S(=O)(=O)c2c(F)cccc2F)CC1 | 7.42%
38 | NC(=O)C1=C[C@@H](c2csc3ccccc23)C[C@@H](OCc2ccc(CO)cc2)O1 | 11.8%
39 | COc1ccc(NC(=O)CN2CCCN(Cc3ccccc3)S2(=O)=O)cc1 | -2.31%
40 | Cc1ccc(NC(=O)CCCNC(=O)c2ccc(Cl)cc2)cc1S(=O)(=O)N1CCOCC1 | 0.321%
41 | CCOc1ccc(/C=C(\C#N)c2nc3ccccc3c(=O)[nH]2)cc1OC | 3.27%
42 | COc1ccc(C)cc1NC(=O)C(OC(=O)c1cccc(S(=O)(=O)N(C)c2ccccc2)c1)c1ccccc1 (centres undefined) | 0.857%
43 | Cc1cc(C)cc(NC(c2nnc(-c3cccc(F)c3)o2)c2ccc(F)cc2Cl)c1 (centres undefined) | 2.35%
44 | CCOc1ccc2nc(N3CCCN(C(=O)Nc4ccccc4C)CC3)c(C#N)cc2c1 | 32.7% (active)
45 | O=C(Nc1nnc(S(=O)(=O)N2CCCc3ccccc32)s1)c1cccc(F)c1 | 0.00305%
46 | COc1cc(NC(=O)c2ccccc2NS(=O)(=O)c2ccc(Cl)s2)cc(OC)c1 | 32.7% (active)

Row | Compound | activation
47 | Nc1nonc1-n1nnc(C(=O)N/N=C/c2ccc(Cl)cc2)c1-c1ccc2c(c1)OCO2 | 94.3% (active)
48 | Cc1cccc(NC(=O)N2CCCCCC2)c1C | 0.571%
49 | CCOc1ccc(Cn2nnc(C(=O)Nc3ccc(OC)cc3OC)c2N)cc1 | 6.39%
50 | O=C(Nc1ccccc1C(F)(F)F)c1cc(-c2ccc(O)cc2)on1 | 76.6% (active)
51 | CCc1ccccc1NC(=O)c1sc2nc3c(cc2c1N)CN(Cc1ccccc1)CC3 | 0.298%
52 | COc1ccc(S(=O)(=O)c2c(Nc3cccc(Cl)c3)sc(C(=O)c3ccccc3)c2N)cc1 | 75.8% (active)
53 | c1ccc(-n2nnnc2NC2CCCCCC2)cc1 | 112% (active)
54 | COC(=O)c1ccccc1NC(=O)c1ccc(C#N)cc1 | 1.68%
55 | CCOc1ccc(NC(=O)c2cn(C3CCCCC3)c(=O)c3c2c2ccccc2n3C)cc1 | 2.25%
56 | CC1CN(C(=O)CN2C(=O)NC(C)(c3ccccc3)C2=O)CC(C)O1 (centres undefined) | 0.601%
57 | CCCn1c2ccccc2c2cnn(CC(=O)N(C)c3ccccc3CC)c(=O)c21 | 0.732%
58 | Cc1nnc(NC(=O)CSc2nc3c([nH]c4ccccc43)c(=O)n2-c2cccc(Cl)c2)s1 | -0.131%
59 | COc1ccc(OCC(O)CN(C)C(=O)C(C)Oc2ccccc2)cc1 (centres undefined) | 3.18%
60 | COc1ccc(NC(=O)c2ccco2)cc1NC(=O)COc1ccc(C)c(C)c1 | -1.09%
61 | CC(Oc1ccc(Br)cc1)C(=O)NC1CCCCCC1 (centres undefined) | 1.77%
62 | COc1cccc(NC(=O)N2CCN(C(=O)c3nsc4ccccc34)CC2)c1 | 10.2%
63 | Cc1ccc2c(=O)c(C(=O)c3ccc(Cl)cc3)cn(CC(=O)NC3CCCCC3)c2n1 | 1.93%
64 | CCc1ccc(CNCc2c(C(=O)O)n(Cc3ccc(F)cc3Cl)c3cc(OC)ccc23)cc1 | 0.499%
65 | COc1ccc(NC(=O)CCN2CCN(CCO)CC2)cc1 | 1.35%
66 | CCc1ccc(-c2nn(-c3ccccc3C)cc2C(=O)N2CCN(C3CCS(=O)(=O)C3)CC2)cc1 (centres undefined) | 1.59%
67 | Cc1cc(C)cc(NC(=O)C2CCCN2S(=O)(=O)c2cccc3cccnc23)c1 (centres undefined) | 34.7% (active)
68 | CCOc1ccc(S(=O)(=O)Nc2ccc3oc4c(c3c2)CC(C)CC4)cc1 (centres undefined) | 8.18%
69 | COc1ccc(Nc2cc(C(=O)NCCCN(C)c3ccccc3)c3ccccc3n2)c(OC)c1 | 1.01%

Row | Compound | activation
70 | CC(C)OCCCn1c(SCC(=O)c2ccccc2)nc2c(sc3ccccc32)c1=O | -1.31%
71 | COc1ccccc1CNC(=O)C(=O)NCC(c1cccs1)S(=O)(=O)c1cccs1 (centres undefined) | 7.48%
72 | N#CN1CCC(NS(=O)(=O)c2cccc(F)c2)C1 (centres undefined) | 0.986%
73 | O=C(CSc1nc2c(c(=O)[nH]1)CN(Cc1ccc(F)cc1)CC2)Nc1ccccc1Cl | 3.05%
74 | CO/N=C(/CS(=O)(=O)c1ccc(Br)cc1)c1ccc(OC)cc1 | 0.348%
75 | CCOC(=O)c1cc2ccccc2nc1C | 31.8% (active)
76 | CCCOc1ccc(-c2cccc(NS(=O)(=O)c3ccccc3)c2)nn1 | -0.134%
77 | COc1ccc(Cl)cc1NC(=O)c1sc2nc3c(cc2c1N)CN(C)CC3 | 5%
78 | O=C(CCCN=C1NS(=O)(=O)c2ccccc21)OCC(=O)c1ccc(F)c(F)c1 | 68.2% (active)
79 | Cc1ccc(C(=O)CC2(O)C(=O)N(CCc3ccccc3)c3ccc(Br)cc32)cc1 (centres undefined) | 9.1%
80 | COc1cc(OC)cc(C(=O)Nc2cc3nn(-c4ccccc4)nc3cc2Cl)c1 | 0.0669%
81 | CCOc1cc(/C=C(\C#N)c2nc(-c3cccs3)c(NC(C)=O)s2)ccc1O | 115% (active)
82 | COC(=O)c1ccccc1NC(=O)CN(Cc1ccc(Cl)cc1)S(C)(=O)=O | 3.99%
83 | CCOC(=O)c1cc(-c2ccccc2)n(CCC(=O)Nc2ccccc2CC)c1C | 5.65%
84 | COc1ccc(C(=O)NNC(=S)NC(=O)c2ccccc2)cc1 | 84.2% (active)
85 | COc1ccc(/C=C(/NC(=O)c2ccco2)C(=O)Nc2ccc(C(C)=O)cc2)cc1 | -0.901%
86 | Cn1nnnc1SCCCNCc1ccc(Cl)cc1 | 8.22%
87 | COc1ccc(-c2c3c(=O)n(C)c(=O)n(C)c3c3c(C)nc4ccccc4n23)cc1 | -0.834%
88 | CCC(=O)N1CCc2cc(S(=O)(=O)NC(Cc3ccccc3)C(=O)NCc3ccccc3)ccc21 (centres undefined) | 0.429%
89 | CCc1ccc(NC(=O)Cn2nnc(C(=O)NCc3ccc4c(c3)OCO4)c2N)cc1 | 0.807%
